This is one part of a sample in which hits are shown more often than they occur.
TDP1 cell noCPT: qHTS for Inhibitors of human tyrosyl-DNA phosphodiesterase 1 (TDP1): qHTS in cells in absence of CPT | DT40 Tdp1-/- hTDP1 cells, no CPT, ATP luminescence, 48 h | 15% of 420,000 active | AID 686978, 2013 | Potency, µM (top dose mostly 46.2 µM), usual class: inhibitors; note: nearly all actives have a fitted effect of over 55% in size
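Chicken DT40 Tdp1-/- cells complemented with human TDP1, screened without camptothecin (DMSO vehicle only), 400 cells/well. Compounds pin-transferred, cells incubated at 37 °C for at least 48 hr. Growth read as ATP-dependent luminescence (CellTiter-Glo, 30 min at RT).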
HT1080-NT tox: kills 2HG-producing HT-1080-NT fibrosarcoma cells. 1.6% of 360,000 active. HT-1080-NT fibrosarcoma viability, CellTiter-Glo ATP luminescence, 48 h. Potency, µM (highest dose often 46.1 µM), most hits filed as cytotoxic. AID 686970;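 note: NT is the 2HG producing partner of a matched IDH1 knockdown line; nearly all actives have a fitted effect of over 55% in size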
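HT-1080-NT; 750 cells/well; 5% FBS RPMI; 48 h compound, 37 degrees C; CellTiter-Glo luminescence; curve fitting and curve-class assignment.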
12-LOX inh: ALOX12 (human) lipoxygenase inhibition; P18054; purified 12hLO, xylenol orange hydroperoxide absorbance; Potency, µM (highest dose often 108 µM), hits mostly inhibitors; 1.1% of 580,000 active; AID 1671190
Target sequence (P18054 whole entry, looked up): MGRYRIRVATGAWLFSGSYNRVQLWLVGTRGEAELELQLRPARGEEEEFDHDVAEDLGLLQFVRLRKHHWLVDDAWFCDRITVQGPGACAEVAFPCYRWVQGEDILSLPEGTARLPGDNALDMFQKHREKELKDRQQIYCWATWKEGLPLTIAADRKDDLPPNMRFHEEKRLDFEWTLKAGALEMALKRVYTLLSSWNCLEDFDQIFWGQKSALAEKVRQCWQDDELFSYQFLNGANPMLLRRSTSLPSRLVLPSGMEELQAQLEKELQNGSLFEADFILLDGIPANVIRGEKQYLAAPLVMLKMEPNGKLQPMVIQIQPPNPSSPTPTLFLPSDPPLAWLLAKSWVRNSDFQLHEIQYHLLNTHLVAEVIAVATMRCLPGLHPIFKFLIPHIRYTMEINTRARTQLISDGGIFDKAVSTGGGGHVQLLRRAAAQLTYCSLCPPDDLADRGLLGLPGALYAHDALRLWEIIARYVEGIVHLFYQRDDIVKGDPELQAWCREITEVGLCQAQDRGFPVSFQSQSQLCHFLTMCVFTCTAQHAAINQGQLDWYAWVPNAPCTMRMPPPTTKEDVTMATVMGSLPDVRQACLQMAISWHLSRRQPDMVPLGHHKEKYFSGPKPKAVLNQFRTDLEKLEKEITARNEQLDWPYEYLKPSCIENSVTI
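Purified human 12hLO at 150 nM in 25 mM Hepes, 0.01% Triton X-100, pH 7.0, preincubated 15 min at room temperature with compound. Reaction started with 40 uM arachidonic acid, 30 min at room temperature. Hydroperoxide measured by Fe-xylenol orange, 573/405 nm absorbance ratio.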
TDP1 cell CPT: growth inhibition of DT40 Tdp1-/-;hTDP1 cells with camptothecin (screen for TDP1 inhibitors); chicken DT40 Tdp1-/-;hTDP1 cells + 20 nM CPT, ATP luminescence, 48 h; Potency, µM (series often up to 46.2 µM), hits mostly inhibitors; 12% of 420,000 active; note: nearly all actives have a fitted effect of over 55% in size
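Chicken DT40 Tdp1-/- cells complemented with human TDP1, 400 cells/well, exposed to compounds plus 20 nM camptothecin for at least 48 h at 37 C; viability read as ATP content by CellTiter-Glo luminescence.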
IL1B secr inh: inflammasome signaling inhibition, IL-1 beta readout. AID 743279. 4.7% of 360,000 active. activity change, % at 57.5 µM. THP-1 LPS/ATP IL-1B secretion, AlphaLISA, 16 h; stronger effect = lower value; in the data active = activity change below about -50%; inconclusive = mostly about -30% to -49%
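THP-1 cells pretreated 1 hr with compounds (up to 57.5 uM final), then stimulated with LPS (250 ng/mL final) plus ATP (1.25 mM final); secreted IL-1B measured by AlphaLISA after 16 hr, decreased signal indicating inhibition.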
HT1080 IDH1KD tx: HT-1080 IDH1 knockdown cell toxicity (counter line). 2% of 360,000 active. HT-1080 IDH1 knockdown viability, ATP luminescence, 48 h. Potency, µM (doses to about 46.1 µM), usual class: cytotoxic. AID 686971
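Cytotoxicity counter-line: IDH1KD HT-1080, 48 h, CellTiter-Glo. Curves classed by r2, magnitude and activity.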
Large screens that a line does not name were inactive. Unless noted, calls come from the whole dose curve; as a rule, active = well fitted curve in the direction sought with a large enough effect; inconclusive = small, poorly fitted or top-dose-only effect, or another doubt; inactive = no such curve, though single readings can be large; an effect the other way counts as inactive or inconclusive.

CCOC1CCCc2oc(-c3ccsc3)c(-c3cnc(OC)nc3)c21 (stereo unspecified)	TDP1 cell noCPT 23.1µM, 12-LOX inh inconclusive, TDP1 cell CPT inconclusive
COc1ccc(/C=C/c2nnc(NC(=O)CSc3ccc(Cl)cc3)s2)cc1	TDP1 cell noCPT 16.4µM, TDP1 cell CPT 6.51µM
Cc1ccc(OCCC2CCN(C(=O)C(C)C)C2)cc1 (stereo unspecified)	none (no result: TDP1 cell noCPT, HT1080-NT tox, TDP1 cell CPT, IL1B secr inh, HT1080 IDH1KD tx)
COc1cc(CC(=O)Nc2ccccc2-c2ccccc2)cc(OC)c1OC	none (no result: TDP1 cell noCPT, HT1080-NT tox, TDP1 cell CPT, IL1B secr inh, HT1080 IDH1KD tx)
NC(N)=NCCN1CCN(Cc2ccccc2)CC1	none (no result: TDP1 cell noCPT, HT1080-NT tox, TDP1 cell CPT, IL1B secr inh, HT1080 IDH1KD tx)
O=C(CCN1C(=O)c2cccc3cccc(c23)C1=O)N1CCOCC1	IL1B secr inh inconclusive
COc1ccccc1-c1cc(NC(C)=O)c2ncc(-c3cccc(C(C)=O)c3)n2c1	TDP1 cell noCPT 14.6µM, HT1080-NT tox inconclusive, 12-LOX inh inconclusive, TDP1 cell CPT 23.1µM, HT1080 IDH1KD tx inconclusive
COc1ccc(NC(=O)C(OC)c2ccccc2)cc1Cl (stereo unspecified)	none
CCN(C(C)=O)C1CCN(Cc2nc(-c3cccc(Cl)c3)oc2C)C1 (stereo unspecified)	none (no result: TDP1 cell noCPT, HT1080-NT tox, TDP1 cell CPT, IL1B secr inh, HT1080 IDH1KD tx)
NC(=S)Nc1ccc(F)cc1F	none
CCC1CCCCN1S(=O)(=O)c1ccc(S(=O)(=O)N(Cc2cccs2)C2CC2)cc1 (stereo unspecified)	TDP1 cell noCPT 23.1µM, TDP1 cell CPT 18.4µM
CCOc1ccc(Sc2cc(C(=O)NCCc3ccc(OC)c(OC)c3)c3ccccc3n2)cc1	TDP1 cell noCPT 5.8µM, TDP1 cell CPT 3.7µM (no result: HT1080-NT tox, IL1B secr inh, HT1080 IDH1KD tx)
Cc1cccc(OCC2(CNC(=O)C3CCOCC3)C[C@@H](O)[C@@H](O)C2)n1 (stereo partly specified)	none (no result: TDP1 cell noCPT, HT1080-NT tox, TDP1 cell CPT, IL1B secr inh, HT1080 IDH1KD tx)
COc1ccc(NC(=O)c2cc(-c3ccc(F)cc3C)n[nH]2)cc1OC	TDP1 cell noCPT inconclusive, IL1B secr inh inconclusive
O=C(CSc1ccccc1)Nc1nnc(COc2ccc(Cl)cc2)s1	TDP1 cell noCPT 25.9µM, 12-LOX inh inconclusive, TDP1 cell CPT 8.2µM
CS(=O)(=O)c1ccc(-c2nc(C(=O)NCc3cccnc3)n3ccncc23)cc1	none (no result: TDP1 cell noCPT, HT1080-NT tox, TDP1 cell CPT, IL1B secr inh, HT1080 IDH1KD tx)
COc1ccc(N2C(=O)CS(=O)(=O)C23C(=O)N(Cc2cccc(F)c2)c2ccccc23)cc1OC (stereo unspecified)	TDP1 cell noCPT inconclusive (no result: HT1080-NT tox, IL1B secr inh, HT1080 IDH1KD tx)
COc1ccc(CN(C)[C@H]2C[C@H]3c4[nH]c5ccccc5c4CCN3C[C@H]2[C@H](C)O)cc1	TDP1 cell noCPT 18.4µM, TDP1 cell CPT inconclusive
CS(=O)(=O)N1CCN(c2ccc(NC(=S)NC(=O)c3ccc4c(c3)OCO4)cc2)CC1	TDP1 cell noCPT inconclusive, 12-LOX inh inconclusive
CN(C)c1ccc(NC(=O)C2(c3cccs3)CCOCC2)cc1	none (no result: HT1080-NT tox, IL1B secr inh, HT1080 IDH1KD tx)
COc1ccc(CNC(=O)c2ccc(Cl)c(S(=O)(=O)N3CCOCC3)c2)cc1OC	TDP1 cell noCPT 7.3µM, TDP1 cell CPT 9.2µM (no result: 12-LOX inh)
O=C(Nc1sc2c(c1C(=O)Nc1cccc(Cl)c1)CCCC2)c1cccs1	TDP1 cell noCPT inconclusive, 12-LOX inh 45µM, TDP1 cell CPT inconclusive (no result: HT1080-NT tox, IL1B secr inh, HT1080 IDH1KD tx)
Cc1cc2c(cc(C(=O)OC(C(=O)NCc3ccco3)C(C)C)n2C)o1 (stereo unspecified)	TDP1 cell noCPT 18µM, 12-LOX inh inconclusive, TDP1 cell CPT 26µM
CCOc1cc(-c2nc(-c3ccc(-c4ccc(OC)cc4)nc3OC)no2)cc(OCC)c1OCC	TDP1 cell noCPT 10µM, TDP1 cell CPT 18µM (no result: HT1080-NT tox, IL1B secr inh, HT1080 IDH1KD tx)
O=C(NCc1ccccc1Cl)C1CCN(S(=O)(=O)c2ccc(N3CCCC3=O)cc2)CC1	TDP1 cell noCPT inconclusive, TDP1 cell CPT 16.4µM
CCCc1nc(SCc2ccccn2)c2c(=O)n(C)c(=O)n(C)c2n1	TDP1 cell noCPT inconclusive, TDP1 cell CPT inconclusive
N#Cc1nc(COc2ccc(-c3ccccc3)cc2)oc1N1CCC(C(N)=O)CC1	TDP1 cell noCPT 18µM, TDP1 cell CPT 13µM (no result: HT1080-NT tox, 12-LOX inh, IL1B secr inh, HT1080 IDH1KD tx)
COc1ccc(COc2cccnc2N)cc1	none
CC(C)C(NC(=O)c1ccc(-c2ccccc2)cc1)C(=O)O (stereo unspecified)	none (no result: TDP1 cell noCPT, HT1080-NT tox, TDP1 cell CPT, IL1B secr inh, HT1080 IDH1KD tx)
CCn1c(C(=O)N2CCC(C(=O)NCCc3ccc(C)cc3)CC2)cc2sccc21	TDP1 cell noCPT 21µM, TDP1 cell CPT 16µM (no result: HT1080-NT tox, IL1B secr inh, HT1080 IDH1KD tx)
CC1CCC(NC(=O)CN2C(=O)C3CC=CCC3C2=O)CC1 (stereo unspecified)	TDP1 cell noCPT 5.8µM
CCN(CCNC(=O)C1CCN(Cc2nc(-c3ccc(Cl)cc3)oc2C)CC1)c1ccccc1	TDP1 cell noCPT 18µM, HT1080-NT tox inconclusive, TDP1 cell CPT 23µM, IL1B secr inh -54, HT1080 IDH1KD tx inconclusive
Cc1ccc(CN2CCSc3ccc(C(=O)N4CCN(c5ncccn5)CC4)cc32)cc1	TDP1 cell noCPT 16µM, TDP1 cell CPT 21µM, IL1B secr inh -62 (no result: 12-LOX inh)
CN1C[C@H](C(=O)NCc2ccccc2)C[C@H]1c1cccc(C(F)(F)F)c1	none (no result: TDP1 cell noCPT, HT1080-NT tox, TDP1 cell CPT, IL1B secr inh, HT1080 IDH1KD tx)
CCn1c(=O)cc(SCC(=O)NCc2ccc(C)cc2)c2ccccc21	TDP1 cell noCPT 26µM, HT1080-NT tox inconclusive, TDP1 cell CPT inconclusive, HT1080 IDH1KD tx inconclusive
COC(=O)c1[nH]c2c(c1C)C(=O)CC(c1cc(OC)c(OC)c(OC)c1)C2 (stereo unspecified)	TDP1 cell noCPT 11.6µM, TDP1 cell CPT 23.1µM

Screening results as filed in PubChem BioAssay.
